The list is not random: actives were taken first. Their share in the collection is about 19%.
HT1080 IDH1KD tx: toxicity to HT-1080 IDH1 knockdown cells (counter line). HT-1080 IDH1 knockdown viability, ATP luminescence, 48 h. 360,000 compounds, 2% hits. AID 686971. Potency, µM (doses to about 46.1 µM), inactives show top-dose activity, negative = toxicity, usual class: cytotoxic;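 note: 0% = DMSO wells and -100% = cell-free medium wells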
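Viability of IDH1-knockdown HT-1080 fibrosarcoma cells was assessed by CellTiter-Glo after 48 h at 37 °C with titrated compound; concentration-effect curves were classified by fit quality and response size.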
HT1080-NT tox: kills 2HG-producing HT-1080-NT fibrosarcoma cells. HT-1080-NT fibrosarcoma viability, CellTiter-Glo ATP luminescence, 48 h. Potency, µM (doses to about 46.1 µM), for the others: at the top dose activity, negative = less viability, hits mostly cytotoxic. 360,000 compounds, 1.6% hits. AID 686970;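 note: NT is the 2HG producing partner of a matched IDH1 knockdown line; 0% = DMSO-treated cells and -100% = media-only wells without cells; nearly all actives have a fitted effect of over 55% in size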
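Viability of the 2HG-overproducing fibrosarcoma line after 48 hours of compound exposure at 37 degrees C was determined by luminescence with CellTiter-Glo, and concentration-effect curves were then fitted and categorized.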
KB-V1 MDR tox: KB-V1 MDR subline cytotoxicity | KB-V1 MDR cells viability, CellTiter-Glo, 72 h | Potency, µM (highest dose often 46.1 µM), usual class: cytotoxic | 400,000 compounds, 3.4% hits | AID 1347076; note: nearly all actives have a fitted effect of over 60% in size
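KB-V1 cells (P-gp-expressing MDR subline of KB-3-1) in phenol-red-free DMEM with 10% FBS were exposed to library compounds over a concentration series for 72 h at 37 degrees C. Viability read by CellTiter-Glo luminescence; concentration-effect curves fitted after normalization.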
DT40 TDP1 CPT: DT40-hTDP1 cell growth loss with CPT | chicken DT40 Tdp1-/-;hTDP1 cells + 20 nM CPT, ATP luminescence, 48 h | Potency, µM (top dose mostly 46.2 µM), for the others: top-dose activity change, negative = growth inhibition, hits mostly inhibitors | 420,000 compounds, 12% hits; note: nearly all actives have a fitted effect of over 55% in size
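Chicken DT40 Tdp1-/- cells stably complemented with human TDP1 were seeded at 400 cells/well in medium containing 20 nM camptothecin, exposed to pin-transferred compounds, and grown at 37 °C for at least 48 hr. Viability was read as ATP luminescence.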
KB-3-1 tox: kills parental KB-3-1 adenocarcinoma cells; KB-3-1 viability, CellTiter-Glo ATP luminescence, 72 h; AID 1347075; Potency, µM (doses to about 46.1 µM), hits mostly cytotoxic; 400,000 compounds, 1.4% hits; note: nearly all actives have a fitted effect of over 60% in size
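Cytotoxicity measured as CellTiter-Glo luminescence after 72 h at 37 C. Compound titrations were pinned onto drug-naive KB-3-1 parental adenocarcinoma cells grown in DMEM with 10% FBS, and normalized data fitted to concentration-response curves.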
DT40 TDP1 no CPT: qHTS for Inhibitors of human tyrosyl-DNA phosphodiesterase 1 (TDP1): qHTS in cells in absence of CPT. DT40 Tdp1-/- hTDP1 cells, no CPT, ATP luminescence, 48 h. Potency, µM (doses to about 46.2 µM), for inactives: at the top dose activity change, negative = growth inhibition, most hits filed as inhibitors. 420,000 compounds, 15% hits. AID 686978, 2013; note: nearly all actives have a fitted effect of over 55% in size
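Luminescent ATP content (CellTiter-Glo) served as the growth readout. Knockout chicken DT40 cells expressing human TDP1 were exposed to compounds without camptothecin for a minimum 48 hr at 37 °C.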
Active calls of the source: *; i = inactive; u = inconclusive; x = not tested or not shown; [ ] = dose if it differs, or a comment. Calls come from the whole dose curve; as a rule, active = well fitted curve in the direction sought with a large enough effect; inconclusive = small, poorly fitted or top-dose-only effect, or another doubt; inactive = no such curve, though single readings can be large; an effect the other way counts as inactive or inconclusive. Unless noted, % is set by controls: 0 for no effect and ±100 for the full control effect; potency is the fitted concentration of half-maximal effect.

SMILES	HT1080 IDH1KD tx	HT1080-NT tox	KB-V1 MDR tox	DT40 TDP1 CPT	KB-3-1 tox	DT40 TDP1 no CPT
CC(C)CCN1CCN(C2CCN(c3ccccc3)CC2)CC1CCO (stereo not drawn)	-5%	-4%	i	-1%	i	15%
CCc1nn(CCCC(=O)NCc2ccccc2Br)c(=O)c2cc3occc3n12	8%	-1%	i	u	i	u
Clc1nc(Cl)c2ncn(-c3ccccc3)c2n1	-25%	-1%	u	8.2µM*	18µM*	13µM*
COC(=O)[C@H]1C[C@H]2[C@@H]3CC[C@H]4C[C@@H](OC)CC[C@]4(C)[C@H]3CC[C@]2(C)[C@@]2(CCCO2)O1	2%	1%	i	u	i	16µM*
O=C1C=C(c2ccc(F)c(Cl)c2)C[C@@H](c2ccc(F)cc2)C1	13%	u	i	u	i	u
CC1=Nc2ccccc2/C1=C\c1sc(Nc2ccc(C)cc2)nc1O	0.65µM*	0.92µM*	1.5µM*	0.58µM*	u	0.92µM*
O=C(Oc1ccc(NC2=NS(=O)(=O)c3ccccc32)cc1)c1cccnc1	22%	19%	i	-23%	i	-1%
COc1cccc(CN(C)C(=O)CCN=C2NS(=O)(=O)c3ccccc32)c1	2%	6%[9.24 µM]	u	-17%	i	-12%
O=C(COc1cccc2c1CCN(Cc1ccc(Br)cc1)C2=O)N1CCOCC1	-2%	-14%	4.1µM*	u	u	23µM*
COCCn1c(SCC(=O)c2ccc(Cl)cc2)nnc1C(C)C	u	u	i	u	i	21µM*
COc1ccc(-c2nnc(N3CCOCC3)c3ccccc23)cc1	9%	15%	i	-15%	i	19%
C[C@@H]1C=C[C@](Cc2ccccc2)(C(=O)NCC2CC2)N1C(=O)c1ccccc1	22%	0%	i	18µM*	i	9.2µM*
CC(C)NC(=O)N1Cc2cc(C(=O)NC3CCCC3)nc(-c3cccc(-c4cccnc4)c3)c2[C@@H]1CCO	-23%	-27%	i	u	i	13µM*
COC(=O)c1c(NC(NC(=O)C(C)C)C(Cl)(Cl)Cl)sc2c1CCC2 (stereo not drawn)	-26%	-22%	i	16µM*	i	13µM*
O=C(O)CCCC(=O)Nc1ccc(OCc2nc3ccccc3s2)cc1	-7%	-4%	i	10%	i	u
CCn1c(=O)c2ccccc2n2c(SCC(=O)N3CCc4ccccc4C3)nnc12	11%	2%	i	u	i	-6%
CCOC(OCC)c1nc(N)[nH]c(=O)c1CCCCc1ccccc1	-5%	-16%	i	23µM*	i	16µM*
COCCn1c(SCC(=O)NCc2ccccc2)nc2ccccc21	-2%	-4%	i	7%	i	-19%
COC(=O)C1=CN(c2ccc(OC)cc2OC)C(N)=C(C#N)C1c1ccccc1F (stereo not drawn)	0.73µM*	1.5µM*	u	0.82µM*	1.5µM*	0.58µM*
COc1ccc(C(=O)N2CCN(c3cccc(Cl)c3)CC2)cc1S(=O)(=O)NC1CC1	u	u	i	15µM*	u	15µM*
CC(=O)c1c(C)[nH]c(C(=O)CN2C(=O)NC3(CCCCC3C)C2=O)c1C (stereo not drawn)	-16%	-14%	i	-2%	i	6%
COc1ccc(CNC(C)(C)C)cc1Cl	6%	23%	i	5%	i	-6%
CC(C)(C)OC(=O)N1CCc2onc(-c3ccccc3F)c2C1=O	-3%	1%	i	-11%	u	-6%

Screens (PubChem BioAssay)
